Reference: PubChem BioAssay AID1159580 (chemical genetic matrix, 2015)
About 2,000 (36%) of roughly 5,500 compounds were called active. Roughly 18% stayed inconclusive and do not appear here. Cut-off read from the data, not from the text of the source: active = normalized growth mostly below about 0.91 (no sharp cut-off); inconclusive = no clear call, values can overlap the other calls; inactive = mostly above about 0.92. The list shows a part of the results.

Assay: chemical genetic growth profiling, strain panel (AID 1159580);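 note: tested at 20 µM; growth read once vehicle control cultures reached saturation at 30 °C; 1 = growth at the plate median or of vehicle wells; lower values mean less growth of the strain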
Details: S. cerevisiae deletion strains, growth OD

Measured: normalized growth

CC(=O)O[C@H]1C[C@@]2(C)[C@H](c3ccoc3)OC(=O)[C@H]3O[C@]32[C@@]2(C)C1[C@]1(C)C(C[C@H]2OC(C)=O)C(C)(C)[C@H](OC(C)=O)C[C@@H]1OC(C)=O (stereo partly drawn)
active: locus YGL253W, strain hxk2, hits give low values 0.907
inactive: locus YAL013W, strain DEP1, hits give low values 0.999 | locus YAL021C, strain ccr4, hits give low values 1.04 | locus YAL026C, strain drs2, hits give low values 0.97 | locus YAL030W, strain snc1, hits give low values 0.997 | locus YBL061C, strain skt5, hits give low values 0.993 | locus YBR009C, strain hhf1, hits give low values 1.05 | locus YBR021W, strain FUR4, hits give low values 1.02 | locus YBR023C, strain chs3, hits give low values 1 | locus YBR171W, strain sec66, hits give low values 0.958 | locus YBR229C, strain ROT2, hits give low values 0.949 | locus YBR231C, strain swc5, hits give low values 1 | locus YBR279W, strain paf1, hits give low values 0.998 | locus YCL011C, strain gbp2, hits give low values 0.998 | locus YCL016C, strain dcc1, hits give low values 1.05 | locus YCL029C, strain bik1, hits give low values 0.971 | locus YCL061C, strain MRC1, hits give low values 1 | locus YCL069W, strain vba3, hits give low values 0.975 | locus YCR088W, strain abp1, hits give low values 0.99 | locus YDL005C, strain med2, hits give low values 0.968 | locus YDL035C, strain GPR1, hits give low values 0.968 | locus YDL040C, strain nat1, hits give low values 0.99 | locus YDL074C, strain BRE1, hits give low values 0.999 | locus YDL101C, strain DUN1, hits give low values 0.974 | locus YDL134C, strain PPH21, hits give low values 0.986 | locus YDL185W, strain tfp1, hits give low values 0.953 | locus YDL192W, strain arf1, hits give low values 0.992 | locus YDR001C, strain nth1, hits give low values 0.989 | locus YDR069C, strain doa4, hits give low values 0.972 | locus YDR101C, strain arx1, hits give low values 0.946 | locus YDR137W, strain rgp1, hits give low values 1 | locus YDR159W, strain sac3, hits give low values 0.918 | locus YDR162C, strain NBP2, hits give low values 1.01 | locus YDR195W, strain ref2 0.981 | locus YDR297W, strain sur2, hits give low values 0.982 | locus YDR318W, strain mcm21, hits give low values 0.973 | locus YDR334W, strain swr1, hits give low values 0.975 | locus YDR335W, strain msn5, hits give low values 0.997 | locus YDR388W, hits give low values 0.983 | locus YDR392W, strain spt3, hits give low values 1 | locus YDR502C, strain sam2, hits give low values 0.987 | locus YEL003W, strain gim4, hits give low values 0.967 | locus YEL037C, strain rad23, hits give low values 0.989 | locus YEL061C, strain CIN8 (second series), hits give low values 0.978 | locus YEL061C, strain CIN8, hits give low values 0.997 | locus YER015W, strain faa2, hits give low values 0.997 | locus YER016W, strain bim1, hits give low values 0.98 | locus YER110C, hits give low values 0.974 | locus YER111C, strain swi4, hits give low values 0.979 | locus YER155C, strain BEM2 (second series), hits give low values 1.02 | locus YER155C, strain BEM2, hits give low values 1.01 | locus YER167W, strain BCK2, hits give low values 0.981 | locus YFR010W, strain ubp6, hits give low values 0.955 | locus YGL078C, strain dbp3, hits give low values 0.972 | locus YGL086W, strain mad1, hits give low values 0.996 | locus YGL167C, strain pmr1, hits give low values 0.99 | locus YGL173C, strain kem1, hits give low values 0.964 | locus YGL227W, strain vid30, hits give low values 0.983 | locus YGL240W, strain doc1, hits give low values 0.978 | locus YGL248W, strain PDE1, hits give low values 0.989 | locus YGR135W, strain pre9, hits give low values 1 | locus YGR252W, strain gcn5, hits give low values 0.94 | locus YHR013C, strain ard1, hits give low values 1.01 | locus YHR027C, strain rpn1, hits give low values 0.993 | locus YHR030C, strain SLT2, hits give low values 0.991 | locus YHR079C, strain IRE1 (second series), hits give low values 0.991 | locus YHR094C, strain hxt1, hits give low values 0.975 | locus YHR129C, strain ARP1, hits give low values 0.995 | locus YHR142W, strain chs7, hits give low values 1 | locus YHR200W, strain rpn10, hits give low values 0.977 | locus YIL066C, strain RNR3, hits give low values 0.949 | locus YIL073C, strain SPO22, hits give low values 0.949 | locus YIL125W, strain kgd1, hits give low values 0.983 | locus YIR030C, strain dcg1, hits give low values 0.981 | locus YJL092W, strain hpr5, hits give low values 0.973 | locus YJL095W, strain BCK1 (second series), hits give low values 0.977 | locus YJL095W, strain BCK1, hits give low values 1.02 | locus YJL115W, strain asf1, hits give low values 0.987 | locus YJL129C, strain trk1, hits give low values 0.966 | locus YJL134W, strain LCB3, hits give low values 0.989 | locus YJL154C, strain vps35, hits give low values 0.996 | locus YJL164C, strain tpk1, hits give low values 1.02 | locus YJL166W, strain qcr8, hits give low values 0.976
